Test results as given in PubChem BioAssay.
Activity calls are given as the source filed them.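 Rule for the calls, unless noted: active = mean inhibition over 43.08%, the solvent-only control mean plus 3 SD; inactive = the rest.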

Assays:
[1] = biological target: Nuclear receptor coactivator 3 (Homo sapiens) (UniProt Q9Y6Q9); assay: SRC3 coactivator transcriptional activity inhibitors, confirmation, cell-based, luminescence, quadruplicate (AID 588792); conditions: HEK293 GAL4-SRC3 luciferase reporter, at 3.6 µM, hits give high values;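 note: 0% = DMSO treated cells and 100% = gossypol at 36 µM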
Chain of Nuclear receptor coactivator 3 (Homo sapiens) (Q9Y6Q9 whole entry, looked up, the tested form may be a part): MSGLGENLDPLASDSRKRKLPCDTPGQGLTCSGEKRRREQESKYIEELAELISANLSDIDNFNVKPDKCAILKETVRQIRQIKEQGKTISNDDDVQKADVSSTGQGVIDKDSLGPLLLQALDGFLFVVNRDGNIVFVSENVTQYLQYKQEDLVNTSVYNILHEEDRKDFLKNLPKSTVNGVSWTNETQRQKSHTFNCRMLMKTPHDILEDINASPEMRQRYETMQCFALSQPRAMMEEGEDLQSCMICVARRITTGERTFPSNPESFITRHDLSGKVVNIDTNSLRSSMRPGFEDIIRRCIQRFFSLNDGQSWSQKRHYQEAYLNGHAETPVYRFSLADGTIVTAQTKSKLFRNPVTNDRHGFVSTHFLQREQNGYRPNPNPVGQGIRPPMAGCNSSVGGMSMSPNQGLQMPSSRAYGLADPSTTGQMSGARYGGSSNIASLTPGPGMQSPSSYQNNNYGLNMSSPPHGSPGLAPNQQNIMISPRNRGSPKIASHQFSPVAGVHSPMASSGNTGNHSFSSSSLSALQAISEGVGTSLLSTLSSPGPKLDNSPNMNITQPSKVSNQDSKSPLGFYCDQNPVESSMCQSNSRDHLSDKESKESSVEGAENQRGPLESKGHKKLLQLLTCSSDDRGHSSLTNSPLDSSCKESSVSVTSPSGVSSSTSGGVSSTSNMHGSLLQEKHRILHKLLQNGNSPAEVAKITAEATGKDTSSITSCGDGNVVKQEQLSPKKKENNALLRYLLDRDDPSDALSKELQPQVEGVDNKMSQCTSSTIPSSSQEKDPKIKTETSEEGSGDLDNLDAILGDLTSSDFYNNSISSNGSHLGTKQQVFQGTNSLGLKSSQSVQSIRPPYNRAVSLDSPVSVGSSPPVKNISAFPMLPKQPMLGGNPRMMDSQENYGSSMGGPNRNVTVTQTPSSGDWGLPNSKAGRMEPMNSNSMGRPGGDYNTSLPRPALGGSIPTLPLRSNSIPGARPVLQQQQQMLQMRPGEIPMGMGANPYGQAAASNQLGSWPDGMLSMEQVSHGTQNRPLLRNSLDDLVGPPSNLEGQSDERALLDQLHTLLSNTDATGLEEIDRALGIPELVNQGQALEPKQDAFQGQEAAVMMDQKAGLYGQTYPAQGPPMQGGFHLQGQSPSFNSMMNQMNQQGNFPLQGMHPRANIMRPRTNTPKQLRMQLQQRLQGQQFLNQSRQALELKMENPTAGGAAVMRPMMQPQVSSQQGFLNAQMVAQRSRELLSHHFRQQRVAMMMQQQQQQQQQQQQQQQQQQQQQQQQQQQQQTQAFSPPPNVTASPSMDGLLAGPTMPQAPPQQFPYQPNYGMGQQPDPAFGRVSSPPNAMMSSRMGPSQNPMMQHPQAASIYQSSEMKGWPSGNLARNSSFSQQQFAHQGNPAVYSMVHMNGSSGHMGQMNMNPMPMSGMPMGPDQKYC

[2] = tested on: transactivating tegument protein VP16 (Human herpesvirus 1), Gal4-VP16 luciferase reporter; assay: VP16 transactivation inhibitors, counter-screen for SRC3 inhibitor project, cell-based, luminescence, high throughput (AID 588794; in the data active = inhibition above about 30%); conditions: mammalian cells, VP16-driven luciferase reporter luminescence; at 3.6 µM; hits give high values
[3] = biological target: Nuclear receptor coactivator 1 (Homo sapiens) (UniProt Q15788); assay: SRC1 coactivator transcriptional activity inhibitors, confirmation, cell-based, luminescence, quadruplicate (AID 588820;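 active = mean inhibition above 46.68%, the untreated control wells mean plus 3 SD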;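 note: 0% = DMSO wells and 100% = gossypol 36 µM treated wells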); conditions: HEK293 GAL4-SRC1 luciferase reporter, at 3.6 µM, hits give high values
Chain of Nuclear receptor coactivator 1 (Homo sapiens) (Q15788 whole entry, looked up, the tested form may be a part): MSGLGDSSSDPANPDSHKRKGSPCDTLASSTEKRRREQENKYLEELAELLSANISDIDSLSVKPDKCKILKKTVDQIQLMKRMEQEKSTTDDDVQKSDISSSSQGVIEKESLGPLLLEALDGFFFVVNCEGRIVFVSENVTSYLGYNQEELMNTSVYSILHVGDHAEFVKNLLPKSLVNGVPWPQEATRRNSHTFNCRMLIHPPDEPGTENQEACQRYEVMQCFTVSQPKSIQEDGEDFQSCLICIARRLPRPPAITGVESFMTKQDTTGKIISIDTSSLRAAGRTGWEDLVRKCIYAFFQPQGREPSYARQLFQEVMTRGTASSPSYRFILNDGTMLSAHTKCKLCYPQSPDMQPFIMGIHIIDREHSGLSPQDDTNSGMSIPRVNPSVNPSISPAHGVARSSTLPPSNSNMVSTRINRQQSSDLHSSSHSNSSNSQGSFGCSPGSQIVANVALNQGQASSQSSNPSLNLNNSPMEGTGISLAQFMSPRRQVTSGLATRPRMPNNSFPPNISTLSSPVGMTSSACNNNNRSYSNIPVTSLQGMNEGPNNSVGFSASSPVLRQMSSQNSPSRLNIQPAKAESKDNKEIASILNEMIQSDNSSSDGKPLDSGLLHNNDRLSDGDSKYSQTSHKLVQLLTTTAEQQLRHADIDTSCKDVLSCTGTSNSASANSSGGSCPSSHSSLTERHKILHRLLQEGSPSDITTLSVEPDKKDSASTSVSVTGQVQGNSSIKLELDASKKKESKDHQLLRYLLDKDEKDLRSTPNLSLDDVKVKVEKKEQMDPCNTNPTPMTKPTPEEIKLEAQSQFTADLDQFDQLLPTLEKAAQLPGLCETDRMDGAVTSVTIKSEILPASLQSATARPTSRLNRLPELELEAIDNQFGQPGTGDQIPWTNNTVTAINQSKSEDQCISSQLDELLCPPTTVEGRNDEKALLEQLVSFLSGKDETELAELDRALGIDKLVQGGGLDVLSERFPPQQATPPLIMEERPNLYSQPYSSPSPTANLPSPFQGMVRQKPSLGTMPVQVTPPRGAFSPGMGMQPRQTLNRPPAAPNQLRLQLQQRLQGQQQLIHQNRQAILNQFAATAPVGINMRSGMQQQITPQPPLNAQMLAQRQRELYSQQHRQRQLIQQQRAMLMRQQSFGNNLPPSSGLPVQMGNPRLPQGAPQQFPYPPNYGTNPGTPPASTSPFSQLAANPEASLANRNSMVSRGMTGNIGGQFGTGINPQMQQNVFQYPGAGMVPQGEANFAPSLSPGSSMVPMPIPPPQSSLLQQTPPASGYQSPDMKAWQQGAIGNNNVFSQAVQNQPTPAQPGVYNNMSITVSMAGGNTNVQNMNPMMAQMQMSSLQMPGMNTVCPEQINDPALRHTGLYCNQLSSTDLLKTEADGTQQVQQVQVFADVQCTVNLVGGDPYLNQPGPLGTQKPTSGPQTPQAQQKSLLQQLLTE

[4] = VP16 transactivation inhibitors, counter-screen for SRC1 inhibitor project, cell-based, luminescence, high throughput (AID 588824; in the data active = inhibition above about 25%); conditions: cell-based VP16 transactivation luciferase luminescence; at 3.6 µM; hits give high values

Structure (SMILES) | inhibition [1] | inhibition [2] | inhibition [3] | inhibition [4]
CSc1ncnc2c1ncn2CC(=O)C1CCC2C3CCC4=CC(=O)CCC4(C)C3CCC12C (stereo not given) | 19.5% (inactive) | 12.2% (inactive) | -0.31% (inactive) | 12.1% (inactive)
COc1cc(/C=C2\CC(C(C)(C)C)C/C(=C\c3cc(OC)c(OC)c(OC)c3)C2=O)cc(OC)c1OC (stereo not given) | 58.4% (active) | 19.3% (inactive) | 19.8% (inactive) | 18.4% (inactive)
Cn1c2c(c(=O)n(C)c1=O)C(C(F)(F)F)(C(F)(F)F)N=C(C1CCCCC1)N2 | 11.5% (inactive) | 20.6% (inactive) | 10.2% (inactive) | 12.8% (inactive)
O=C(N/N=C(\c1ccccc1)c1ccccn1)c1ccccc1Cl | 35.8% (inactive) | 22.1% (inactive) | 25.9% (inactive) | 12.4% (inactive)
Fc1ccc(NC(=S)NNc2ncc(C(F)(F)F)cc2Cl)c(F)c1 | 4.99% (inactive) | 23% (inactive) | 15.9% (inactive) | 29.1% (active)
COc1ccc(CNc2nn3c(-c4cccc(C(=O)N(C)C)c4)cnc3s2)cc1 | 50.3% (active) | 30.7% (active) | 51.7% (active) | 33.5% (active)
CC12CCC(C(=O)N/N=C/c3ccc(O)cc3O)(OC1=O)C2(C)C (stereo not given) | 6.17% (inactive) | 16.8% (inactive) | 11.4% (inactive) | 6.4% (inactive)
COc1cccc(CN(C)C(=O)c2ccc(OCC(=O)Nc3cccc(C(F)(F)F)c3)c(OC)c2)c1 | 14.8% (inactive) | 34% (active) | 6.82% (inactive) | 35.6% (active)
CN(CC1CCCO1)S(=O)(=O)c1ccc(C(=O)Nc2nc3cc4c(cc3s2)OCO4)cc1 (stereo not given) | 14.7% (inactive) | 39.8% (active) | 0.14% (inactive) | 39.8% (active)
O=[N+]([O-])c1ccc(O)c(/C=N/Nc2ccccn2)c1 | 56.8% (active) | 41.6% (active) | 60.6% (active) | 37.1% (active)
O=C(CCl)N1N=C(c2ccco2)CC1c1cccs1 (stereo not given) | 55.1% (active) | 31.6% (active) | 15.3% (inactive) | 21.7% (inactive)
Cc1ccc(-c2n[nH]c(=S)n2/N=C/c2ccncc2)cc1 | 26% (inactive) | 19.3% (inactive) | 37.6% (inactive) | 28.7% (active)
CN(C)c1ccc(CNC(=O)CCNS(=O)(=O)c2cc(Br)cnc2N)cc1 | 31.5% (inactive) | 19.3% (inactive) | 8.5% (inactive) | 20.7% (inactive)
C=CCOc1ccccc1CNc1ccc2c(c1)OCCO2 | 25.2% (inactive) | 12.4% (inactive) | -17.1% (inactive) | -30.1% (inactive)
Cc1csc(CNc2ncnc3ccc(-c4ccoc4)cc23)c1 | 52.7% (active) | 47.6% (active) | 48% (active) | 44.5% (active)
CCN(CC)S(=O)(=O)c1ccc(/C=C/C(=O)Nc2ccc(F)c(F)c2F)cc1 | -25.9% (inactive) | 30.7% (active) | 3.76% (inactive) | 28.7% (active)
COc1ccc(N/N=C(\C#N)C(=N)SCc2ccccc2)cc1 | 25.9% (inactive) | 34.2% (active) | 35.7% (inactive) | 29.5% (active)
COC(=O)c1cc(N/C(N)=N/c2nc(C)cc(C)n2)cc(C(=O)OC)c1 | 27.3% (inactive) | 55.4% (active) | 48.2% (active) | 52% (active)
COc1ccc(NC(=O)c2cc([N+](=O)[O-])ccc2O)cc1 | 42.1% (inactive) | 35.5% (active) | -37.7% (inactive) | 29.2% (active)
CN(C)CC(C(=O)c1ccccc1)c1ccccc1 (stereo not given) | 38.8% (inactive) | 46.8% (active) | 32% (inactive) | 41.8% (active)
O=C(/C=C/c1ccc(OCCCF)cc1)Nc1ccnc(-c2cccnc2)n1 | 17.1% (inactive) | 11.1% (inactive) | -25.6% (inactive) | 15.8% (inactive)
CC(C)(C)NC(=O)CSc1nc2ccc(NC(=O)CSc3nnnn3Cc3ccccc3)cc2s1 | 0.03% (inactive) | 28.7% (inactive) | 3.45% (inactive) | 26.4% (active)
COCC(C)n1c(C)cc(C(=O)COC(=O)c2cc(=O)[nH]c3ccccc23)c1C (stereo not given) | 1.93% (inactive) | -15.5% (inactive) | -34.1% (inactive) | -32.1% (inactive)
CCCCCCCCCCCCCCCCCCNc1ccn(C2OC(COP(=O)(O)OCC3OC(n4cc(F)c(=O)[nH]c4=O)CC3O)C(O)C2O)c(=O)n1 (stereo not given) | 52.3% (active) | 38.7% (active) | 51% (active) | 31.2% (active)
COc1cc(C(=O)N/N=C(\c2ccccc2)c2ccccn2)cc(OC)c1OC | 32.9% (inactive) | 23.2% (inactive) | 28.5% (inactive) | 21.9% (inactive)
